# According to PubChem BioAssay (NCATS):
# Values joined by “and” are separate entries in the source; they are usually repeats but may differ in a detail not shown here. Equal entries are not always repeated. Results filed as inconclusive are left out. Some compounds were tested as several samples or in several runs, with calls that do not always agree. Active and inactive are the calls of the source. The call rests on the fitted dose curve; in most records, active means well fitted inhibition curve with a large enough effect; inconclusive means small, poorly fitted or top-dose-only effect; inactive means flat fitted curve, though single readings scatter.
# System: CRL-7250
# Assay: Cytotoxic Profiling of Annotated Libraries Using Quantitative High-Throughput Screening (AID 1296008); further: nearly all actives have a fitted effect of over 60% in size
# Settings: Five cell lines viability, CellTiter-Glo ATP luminescence, 48-72 h; max response: active compounds read low
# Summary of the method: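 Compounds were pin-transferred onto cells and incubated 48 or 72 hr at 37 degree Celsius, 95% humidity. CellTiter-Glo was added, plates sat 10 min at room temperature, then ATP-coupled luminescence was imaged as the viability read-out.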
# On the % scale 0 is the no-effect control and ±100 the full control effect; potency means the concentration at half of the fitted maximal effect.
Structure (SMILES),Potency,max response
CC[C@@]1(O)C(=O)OCc2c1cc1n(c2=O)Cc2cc3cc(O)ccc3nc2-1,1.3 µM (active) and 1.48 µM (active),
CCOC(=O)C1=C(C)NC2=C(C(=O)CC(C)(C)C2)C1c1ccc(-c2ccccc2)cc1 (centres undefined),26.4 µM (active) and 10.3 µM (active),
Cc1ccc(C(N)=O)cc1Nc1nccc(-c2cn(C(C)C)c3cnccc23)n1,11.6 µM (active),
CC(O)C1C(=O)N2C(C(=O)O)=C(SC3CNC(C(=O)N(C)C)C3)C(C)C12 (centres undefined),,-9.97% (inactive) and 0.421% (inactive)
O=C(Cc1ccc(-c2ccc(OCCN3CCOCC3)cc2)cn1)NCc1ccccc1,23.5 nM (active) and 1.3 µM (active),
O=c1c2ccccc2nc2n1CCc1c-2[nH]c2ccccc12,,3.31% (inactive)
N#CCNC(=O)c1ccc(-c2ccnc(Nc3ccc(N4CCOCC4)cc3)n2)cc1,7.43 µM (active) and 6.51 µM (active),
O=C(O)C1(Cc2cccc(Nc3nccs3)n2)CCC(Oc2cccc(Cl)c2F)CC1 (centres undefined),,-5.96% (inactive) and -3.26% (inactive)
Cn1c(CNc2ccc(C(=N)N)cc2)nc2cc(C(=O)N(CCC(=O)O)c3ccccn3)ccc21,7.24 µM (active),-5.55% (inactive)
Cc1nc(Nc2n[nH]c3c2CN(C(=O)N[C@H](CN(C)C)c2ccccc2)C3(C)C)c2sccc2n1,1.18 µM (active) and 130 nM (active),
c1cc(-c2cnn3cc(-c4ccc(OCCN5CCCCC5)cc4)cnc23)ccn1,6.62 µM (active),
CCOc1cc2ncc(C#N)c(Nc3ccc(F)c(Cl)c3)c2cc1NC(=O)C=CCN(C)C,0.105 µM (active),
CC(C)c1cc(C(=O)N2Cc3ccc(CN4CCN(C)CC4)cc3C2)c(O)cc1O,0.935 µM (active),
Cc1ccc(-c2ncn(-c3ccc(Nc4nccc(-c5cccc(N6CCOCC6)c5)n4)cc3)n2)cn1,0.118 µM (active),
CC(C)(C)OC(=O)Nc1ccc(-c2cc(C(=O)NCCCCCCC(=O)NO)no2)cc1,16.6 µM (active),
C=CC(=O)N1CCC[C@@H](n2nc(-c3ccc(Oc4ccccc4)cc3)c3c(N)ncnc32)C1,,2.95% (inactive)
Cc1nc2cnc3ccc(C#Cc4cccnc4)cc3c2n1-c1ccc(C(C)(C)C#N)cc1,0.0469 µM (active),
CN1CCN(c2cc(C(=O)Nc3ccc4c(c3)-c3c(c(C(N)=O)nn3-c3ccc(F)cc3)CC4)c(Cl)cn2)CC1,,-32.2% (inactive)
Cn1c2cc(S(C)=O)sc2c2cnn(Cc3cccc(N)c3)c(=O)c21 (centres undefined),,0.238% (inactive)
COC(=O)[C@]12CCC(C)(C)C[C@@H]1[C@@H]1C(=O)C=C3[C@@]4(C)C=C(C#N)C(=O)C(C)(C)[C@@H]4CC[C@@]3(C)[C@]1(C)CC2,4.69 µM (active),
COc1c(OCCCN2CCOCC2)ccc2c3n(c(=NC(=O)c4cnc(N)nc4)nc12)CCN3,2.29 µM (active),
COc1cc2c(Oc3ccc(NC(=O)C4(C(=O)Nc5ccc(F)cc5)CC4)cc3F)ccnc2cc1OCCCN1CCOCC1,10.5 µM (active) and 8.2 µM (active),
CC=C1NC(=O)[C@H]2CSSCCC=C[C@H](CC(=O)N[C@H](C(C)C)C(=O)N2)OC(=O)[C@H](C(C)C)NC1=O,0.0187 µM (active),
